Screening data deposited in PubChem BioAssay by Fisher Drug Discovery Resource Center.
In the library only some 0.28% were active in any assay of this set; here they are far more common.
NPYLR7 agonist = activates Aedes aegypti NPYLR7 receptor; HEK293T NPYLR7/Galpha15, GCaMP6s calcium fluorescence; activation, % at 10 µM; actives 0.15% (n = 270,000); in the data active means activation above about 40%;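 further: 0% = vehicle and 100% = reference agonist at the receptor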
hcGAS lum = inhibitors of human cGAS; Q8N884; recombinant h-cGAS, ATP depletion, Kinase-Glo luminescence; inhibition, % at 12.5 µM; actives 0.081% (n = 290,000); AID 1259398;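 further: 0% = vehicle reaction and 100% = reaction without DNA for no activity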
mcGAS inh = mouse cGAS inhibition by luminescence; recombinant cGAS, Kinase-Glo ATP depletion luminescence; inhibition, % at 12.5 µM; actives 0.15% (n = 160,000); AID 1259399;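 further: 0% = negative control wells and 100% = reference inhibitor with no enzyme activity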
Target sequence (Q8C6L5 whole entry, looked up): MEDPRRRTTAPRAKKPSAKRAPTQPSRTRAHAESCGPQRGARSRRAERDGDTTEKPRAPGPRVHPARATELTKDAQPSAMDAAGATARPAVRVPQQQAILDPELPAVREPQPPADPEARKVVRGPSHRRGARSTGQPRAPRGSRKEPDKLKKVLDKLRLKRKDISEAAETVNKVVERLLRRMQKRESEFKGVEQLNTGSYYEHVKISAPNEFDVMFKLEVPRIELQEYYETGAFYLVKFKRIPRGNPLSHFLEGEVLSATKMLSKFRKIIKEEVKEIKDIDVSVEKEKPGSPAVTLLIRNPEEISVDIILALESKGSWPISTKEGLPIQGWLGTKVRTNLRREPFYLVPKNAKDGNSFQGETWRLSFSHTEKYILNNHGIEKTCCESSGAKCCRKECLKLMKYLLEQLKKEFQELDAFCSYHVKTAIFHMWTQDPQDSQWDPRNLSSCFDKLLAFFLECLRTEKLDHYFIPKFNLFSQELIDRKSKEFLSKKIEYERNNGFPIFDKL
The depositor's hits bear a star; nt = no result given; ! = repeats disagree. Unless noted, no stated cut-off is given here; in the data, active means inhibition above about 40%; inactive means the rest.

SMILES	NPYLR7 agonist	hcGAS lum	mcGAS inh
Cc1nnc(CNC(=O)CCSc2ccc3c(c2)OCCO3)o1	-2.0	1.3	nt
Cc1ccc(Cc2nsc(N(CCC(=O)NCCN3CCCC3)Cc3ccco3)n2)cc1	-2.3	2.9	2.6
Cc1ccc(C(=O)C=Cc2ccc(N(C)C)cc2)o1	75.3*	-7.2	nt
O=C1/C(=C/c2ccc3c(c2)OCO3)Oc2c1ccc1c2CN(CC2CCCO2)CO1 (centres undefined)	83.3*	-6.0	-6.9
COc1ccc(/C=C2\Oc3c(ccc4c3CN(C3CCS(=O)(=O)C3)CO4)C2=O)cc1 (centres undefined)	67.7*	-5.5	-6.5
Cc1cccc(Oc2nc3ccccn3c(=O)c2/C=C(\C#N)c2nc3ccccc3s2)c1	89.2*	-8.5	-4.2
CCN1CC=C2C(C#N)C(=N)C(C#N)(C#N)C(c3cccs3)C2C1 (centres undefined)	49.9*	0.3	-1.6
COc1ccc(-c2nnc(-c3cc4c(ccc5ccccc54)oc3=O)o2)cc1	-3.7	2.8	-1.0
CC(=O)N1CCc2c(nc(-c3ccccn3)nc2NCCn2cccn2)C1	10.1	-2.6	nt
O=C(C1CCN(S(=O)(=O)c2ccccc2)CC1)N1CCC(CCc2ccccc2)CC1	-3.1	-1.2	-7.4
CC(C)c1ccc(C2SCC(=O)N2c2ccccc2)cc1 (centres undefined)	-13.3	-4.5	-4.1
O=C(c1ccc(=O)[nH]n1)N1CCCCC1c1nc2ccccc2s1 (centres undefined)	4.0	-1.0	-4.4
O=S(=O)(c1cc(F)c(F)cc1F)N1CCN(c2nccc(-c3cccc(C(F)(F)F)c3)n2)CC1	14.1	-7.9	-9.5
CCOC(=O)c1sc(N)c(C(N)=O)c1C	1.3	-9.2	nt
COc1ccc(NC(=O)c2ccc(NC(C)C)nc2)cn1	6.2	-4.2	-4.8
Cc1ccc(C)c(CN(CCc2c[nH]c3ccccc23)Cc2nc(C(=O)NCc3ccc4c(c3)OCO4)co2)c1	18.7	-4.1	-7.7
CCc1nc2ccccc2n1CCC(=O)N1CCCC(CO)(Cc2ccccc2C)C1 (centres undefined)	19.4	-7.2	-2.9
COc1ccc2c(c1)C(=O)N(C)C(=O)C2(C)C	-4.1	-4.1	nt
CS(=O)(=O)CCSCC(=O)NC1CCCC1	3.6	-8.0	-14.6
COC(=O)C1CCN(S(=O)(=O)c2c(F)cc(F)cc2Br)CC1	88.3*	-7.8	nt
CC(C)(C)OC(=O)NNC(=O)C=Cc1ccco1	2.2	-9.0	nt
CCOC(=O)N1CCN(C(=O)c2cc3ccccc3cc2NC(=O)C(C)C)CC1	13.9	-3.6	nt
CN1C(=S)N(c2ccc3c(c2)CCC3)C(=O)/C1=C\c1ccncc1	41.1*	-2.0	-3.5
COc1ccc(CCNC(=O)c2ccc(-c3cc(-c4cccc(C(F)(F)F)c4)n[nH]3)cc2)cc1	-1.9	-10.8	-9.5
COc1ccccc1C=C1Oc2cc(O)ccc2C1=O	17.4	-5.3	nt
SMILES	NPYLR7 agonist	hcGAS lum	mcGAS inh
CC(C)NC[C@H](O)c1ccc(O)c(O)c1	85.3*!	-6.9	-4.6
N#Cc1cc2cc3ccccc3nc2n2c(=O)c3cc(Br)ccc3nc12	3.4	-11.2	-5.5
O=c1c2ccc(-c3cccnc3)nc2[nH]n1-c1ccccc1	-2.1	-4.2	nt
CCOc1ccc(-c2cc(-c3nc(-c4ccc(OC)cc4)no3)[nH]n2)cc1	3.4	-8.1	-8.4
CCN(CC)CCNC(=O)c1c(C)[nH]c(/C=C2/C(=O)Nc3ccc(F)cc32)c1C	60.4*	9.7	nt
Cc1ccc(-c2nc3nc(N)n(C)c(=O)c3[nH]c2=O)cc1	135.9*	-5.6	-8.0
O=C(c1csc(Cc2ccccc2)n1)N1C[C@@H]2[C@H](C1)[C@H]1CC[C@@H]2O1	-1.1	0.8	nt
CCC(CO)N(Cc1cccs1)C(=O)c1cc(C(C)C)[nH]n1 (centres undefined)	2.1	-0.8	-1.0
N#CCSc1sc2c(O)cc(=O)[nH]c2c1C#N	1.9	2.5	59.7*
CCC(=O)Nc1sc2c(c1-c1nc3ccccc3s1)CCN(C(C)=O)C2	0.0	-5.1	nt
COc1cc(C(=O)C=Cc2cccc(O)c2)ccc1O	-0.5	1.4	40.7*
COc1cc(N2CCC(=O)N(Cc3ccc(F)cc3)C(C(C)C)C2)ncn1 (centres undefined)	6.7	-5.4	-15.4
C=CCNC(=O)NC1CCN(c2ccccc2C(=O)NCCOC)CC1	-1.0	-4.8	-5.0
O=S(=O)(C1CC1)N1CCC(c2cccc(C(F)(F)F)c2)CC1	nt	-8.3	-5.5
CC(=O)CCCCC(=O)N1CCC2(CC1)Nc1ccccc1C(=O)N2C1CCCC1	0.1	-9.2	nt
COc1ccc(Oc2nc3c(C)cccn3c(=O)c2/C=C(\C#N)c2nc3ccccc3s2)cc1	21.0	-10.3	-5.4
CN(c1ccccc1)S(=O)(=O)c1cccc(NC(=O)CCl)c1	11.8	-2.6	55.2*
CCOC(=O)C1CCCN(CC(=O)N2N=C(c3ccccc3Cl)CC2c2ccc3c(c2)OCO3)C1 (centres undefined)	-1.5	-4.1	-4.3
CC1CCCN(CCNC(=O)c2ccn(-c3cccc(F)c3)n2)C1 (centres undefined)	5.9	-9.2	nt
O=C1CC(C(=O)Nc2ccc(C(=O)N3CCCCCC3)cc2)CCN1 (centres undefined)	3.8	-4.7	nt
O=C(O)CCC(=O)c1cccs1	0.5	47.9*	-6.6
Cn1c(=O)[nH]c2nnc(-c3cccnc3)nc2c1=O	-5.5	41.0*	57.9*
O=C(CN1CCc2ccccc2C1)N1N=C(c2ccccc2F)CC1c1ccc(Cl)cc1 (centres undefined)	14.5	60.1*	-3.4
O=C1C=CC(=NC(=NS(=O)(=O)c2ccccc2)c2ccccc2)C=C1Cl	-2.2	-3.8	-3.2
O=C(c1cc(-c2ccc(O)cc2)n[nH]1)N1CCCC2(C1)C(=O)Nc1ccccc12 (centres undefined)	-1.9	-4.0	nt
SMILES	NPYLR7 agonist	hcGAS lum	mcGAS inh
Cc1cc(C)nc(SCc2cc(=O)c(OC(=O)Cc3ccccc3)co2)n1	-13.5	2.7	86.9*
O=c1oc2ccc3ccccc3c2cc1-c1nnc(-c2ccccc2)o1	-6.2	46.4*	-2.0
N#CC1C(=N)C(C#N)(C#N)C(c2cccs2)C2CSCC=C12 (centres undefined)	16.5	-1.8	nt
CCOC(=O)N1CCN(/C=C(\C#N)c2nc3ccccc3s2)CC1	-9.5	1.3	-1.1
O=C(O)CCc1cccs1	0.6	-3.0	nt
COCCCNCc1c(-c2ccc(F)cc2)noc1N1CCOCC1	46.2*	-2.8	nt
Cc1c(C(=O)N2CCN(C(=O)C(c3ccccc3)c3ccccc3)CC2)cc(-c2ccccc2)n1-c1ccc(F)cc1F	8.8	-2.0	-2.6
CN(C(=O)CCl)c1nnc(C23CC4CC(CC(C4)C2)C3)s1	0.1	-1.4	60.3*
CCOc1ccc(/C=C2N=C(/C=C/c3ccccc3)OC/2=O)cc1	66.3*	-3.7	nt
CN1C(=S)N(C2CCCCC2)C(=O)/C1=C\c1ccc2c(c1)OCO2	45.8*	-3.0	-8.3
CCOC(=O)Cc1c(C)n2nc(C)cc2[nH]c1=O	-1.9	58.5*	nt
O=C(C1CCCN(c2nc3nonc3nc2N2CCCCCC2)C1)N1CCOCC1 (centres undefined)	7.5	6.0	nt
CC(CC(=O)NCC1(CCO)CCOCC1)c1ccc(F)cc1 (centres undefined)	0.2	4.3	nt
CN(C)Cc1ccc(CNC(=O)c2cc(Cl)sc2Cl)cc1	0.4	-15.4	nt
Cc1cc(-c2ccco2)nc2cc3c(cc12)OCO3	-0.1	0.7	nt
Cc1ccccc1CS(=O)Cc1ccc(S(=O)(=O)N(C)C)o1 (centres undefined)	1.1	-7.1	-18.0
Cc1ccc(C)n1-c1sccc1C(=O)O	24.7	43.6*	86.2*
COc1ccc(/C=C\C(=O)Nc2cc(=O)n(C)c(=O)n2C)cc1OC	10.0	-11.1	-7.2
